Measured values from PubChem BioAssay (NCATS).
Records with an inconclusive call do not appear. Entries that show only a call come without a potency. Active and inactive are the calls of the source. Calls come from the whole dose curve; as a rule, active = well fitted inhibition curve with a large enough effect; inconclusive = small, poorly fitted or top-dose-only effect; inactive = flat fitted curve, though single readings scatter.

These compounds were tested on CP268 (assay: qHTS profiling for inhibitors of Plasmodium falciparum proliferation (AID 504749; note: nearly all actives have a fitted effect of over 60% in size)). Details: P. falciparum in erythrocytes, SYBR Green DNA, 72 h; series mostly up to 12.8 µM.
How it was run: (§1)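 P. falciparum-infected erythrocytes (0.3% parasitemia, 2.5% hematocrit) incubated with compound 72 h at 37 C, 5% CO2. Parasite DNA detected by SYBR Green after lysis, overnight at room temperature; normalised to 0.29 uM artemisinin and DMSO.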
`C[N+](C)(C)CC(O)CC(=O)O` (stereo unspecified) was tested, and the Potency was “inactive”. For `CN1CCCC[C@@H]1CCN1c2ccccc2Sc2ccc(S(C)=O)cc21` (stereo partly specified), the Potency was “inactive”. With `O=C(Cc1cccs1)NC1C(=O)N2C(C(=O)[O-])=C(C[n+]3ccccc3)CSC12` (stereo unspecified) the Potency was “inactive”. With `C[C@@H]1CCC[C@H](C)N1NC(=O)c1ccc(Cl)c(S(N)(=O)=O)c1` the Potency was “inactive”. In the case of `CC(C)N1CCN(c2ccc(OC[C@@H]3CO[C@@](Cn4cncn4)(c4ccc(Cl)cc4Cl)O3)cc2)CC1`, the Potency is reported as “inactive”.

The compounds below were run on CP269 in the same assay as above. Details: P. falciparum in erythrocytes, SYBR Green DNA, 72 h; series mostly up to 12.8 µM.
How it was run: as §1
In the case of `C[N+](C)(C)CC(O)CC(=O)O` (stereo unspecified), the Potency is reported as “inactive”. With `CN1CCCC[C@@H]1CCN1c2ccccc2Sc2ccc(S(C)=O)cc21` (stereo partly specified) the Potency was “inactive”. In the case of `O=C(Cc1cccs1)NC1C(=O)N2C(C(=O)[O-])=C(C[n+]3ccccc3)CSC12` (stereo unspecified), the Potency is reported as “inactive”. In the case of `C[C@@H]1CCC[C@H](C)N1NC(=O)c1ccc(Cl)c(S(N)(=O)=O)c1`, the Potency is reported as “inactive”. With `CC(C)N1CCN(c2ccc(OC[C@@H]3CO[C@@](Cn4cncn4)(c4ccc(Cl)cc4Cl)O3)cc2)CC1` the Potency was “inactive”.

The compounds below were run on CP286 in the same assay as above. Details: P. falciparum in erythrocytes, SYBR Green DNA, 72 h; series mostly up to 12.8 µM.
How it was run: as §1
With `C[N+](C)(C)CC(O)CC(=O)O` (stereo unspecified) the Potency was “inactive”. `CN1CCCC[C@@H]1CCN1c2ccccc2Sc2ccc(S(C)=O)cc21` (stereo partly specified) was tested, and the Potency was “inactive”. `O=C(Cc1cccs1)NC1C(=O)N2C(C(=O)[O-])=C(C[n+]3ccccc3)CSC12` (stereo unspecified) was tested, and the Potency was “inactive”. For `CN(C)CC/C=C1\c2ccccc2CSc2ccccc21`, the Potency was “inactive”. For `C[C@@H]1CCC[C@H](C)N1NC(=O)c1ccc(Cl)c(S(N)(=O)=O)c1`, the Potency was “inactive”. For `CC(C)N1CCN(c2ccc(OC[C@@H]3CO[C@@](Cn4cncn4)(c4ccc(Cl)cc4Cl)O3)cc2)CC1`, the Potency was “inactive”.

Each compound was assayed on CP291 in the same assay as above. Details: P. falciparum in erythrocytes, SYBR Green DNA, 72 h; series mostly up to 12.8 µM.
How it was run: as §1
In the case of `C[N+](C)(C)CC(O)CC(=O)O` (stereo unspecified), the Potency is reported as “inactive”. `CN1CCCC[C@@H]1CCN1c2ccccc2Sc2ccc(S(C)=O)cc21` (stereo partly specified) was tested, and the Potency was “inactive”. In the case of `O=C(Cc1cccs1)NC1C(=O)N2C(C(=O)[O-])=C(C[n+]3ccccc3)CSC12` (stereo unspecified), the Potency is reported as “inactive”. `C[C@@H]1CCC[C@H](C)N1NC(=O)c1ccc(Cl)c(S(N)(=O)=O)c1` was tested, and the Potency was “inactive”. `CC(C)N1CCN(c2ccc(OC[C@@H]3CO[C@@](Cn4cncn4)(c4ccc(Cl)cc4Cl)O3)cc2)CC1` was tested, and the Potency was “inactive”.

These compounds were tested on CP297 in the same assay as above. Details: P. falciparum in erythrocytes, SYBR Green DNA, 72 h; series mostly up to 12.8 µM.
How it was run: as §1
For `C[N+](C)(C)CC(O)CC(=O)O` (stereo unspecified), the Potency was “inactive”. With `O=C(Cc1cccs1)NC1C(=O)N2C(C(=O)[O-])=C(C[n+]3ccccc3)CSC12` (stereo unspecified) the Potency was “inactive”. For `CN(C)CC/C=C1\c2ccccc2CSc2ccccc21`, the Potency was “inactive”. `C[C@@H]1CCC[C@H](C)N1NC(=O)c1ccc(Cl)c(S(N)(=O)=O)c1` was tested, and the Potency was “inactive”. With `CC(C)N1CCN(c2ccc(OC[C@@H]3CO[C@@](Cn4cncn4)(c4ccc(Cl)cc4Cl)O3)cc2)CC1` the Potency was “inactive”.
